MITF primary – MITF inhibitors, primary screen, biochemical, AlphaScreen, human. Microphthalmia-associated transcription factor (Homo sapiens), O75030. AlphaScreen MITF homodimerization, bead proximity signal. inhibition, % at 2.6 µM. actives 0.91% (n = 650,000). AID 1259374, 2018; in the data active means inhibition above about 50%;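 further: 0% = vehicle wells with protein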
TEAD-YAP block – TEAD-YAP interaction inhibition, primary screen, TEAD-YAP interaction inhibitor project, luminescence, HEK-TIYL cells. TEAD-Gal4/YAP UAS-luciferase luminescence. inhibition, % at 9.12 µM. actives 1.4% (n = 640,000); in the data active means inhibition above about 32%;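 further: 0% = median of test compound wells and 100% = reference inhibitor wells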
FBW7 act – FBW7 E3 ligase activators, primary screen, biochemical, AlphaScreen, human; F-box/WD repeat-containing protein 7 (Homo sapiens), Q969H0; AlphaScreen FBW7–phospho-cyclin E peptide binding, activator screen; normalized activity (activation), % at 26.1 µM; actives 0.13% (n = 650,000); AID 1259310, 2017; in the data active means normalized activity above about 1.9%;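 further: purified mutant Fbw7 with reduced substrate affinity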
GPR151 ag – activators of human GPR151, primary screen, cell-based, PathHunter beta-arrestin, luminescence; actives 1% (n = 650,000); PathHunter beta-arrestin GPR151 cells; G-protein coupled receptor 151 (Homo sapiens), Q8TDV0; activation, % at 11.2 µM; in the data active means activation above about 4.9%;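 further: 0% = median of compound wells and 100% = cells with positive control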
Target sequence (Q8TDV0 whole entry, looked up): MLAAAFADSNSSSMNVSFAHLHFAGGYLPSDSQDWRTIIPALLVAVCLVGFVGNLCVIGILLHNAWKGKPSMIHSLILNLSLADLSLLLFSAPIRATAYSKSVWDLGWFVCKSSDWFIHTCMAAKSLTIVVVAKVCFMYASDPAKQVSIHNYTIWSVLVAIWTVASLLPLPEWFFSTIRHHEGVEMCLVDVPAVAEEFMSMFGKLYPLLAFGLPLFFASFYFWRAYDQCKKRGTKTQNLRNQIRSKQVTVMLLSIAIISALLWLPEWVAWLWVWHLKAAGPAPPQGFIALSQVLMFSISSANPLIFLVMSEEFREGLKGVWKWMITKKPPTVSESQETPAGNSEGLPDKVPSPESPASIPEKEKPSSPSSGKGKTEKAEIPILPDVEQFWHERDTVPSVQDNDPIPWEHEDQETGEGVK
The depositor's hits bear a star. An excerpt weighted towards active compounds, which were near 3.4% of everything screened.

How did Cc1ccc(CNc2nc(CN3CCCCC3CCO)nc3ccccc23)cc1 (centres undefined) do in these assays?
MITF primary: -6; TEAD-YAP block: -2; FBW7 act: 0; GPR151 ag: -1

Results for CC(=O)NC1CCN(C(=O)Nc2ccccc2)CC1 ?
MITF primary: 15; TEAD-YAP block: 7; FBW7 act: 2.1*; GPR151 ag: 4

Results for CCCCCCN1C2=NCCCN2c2ccccc21 ?
MITF primary: 8; TEAD-YAP block: 36*; FBW7 act: 1; GPR151 ag: -1

Results for O=C1c2ccc([N+](=O)[O-])cc2C(=O)N1Cc1ccco1 ?
MITF primary: 12; TEAD-YAP block: 3; FBW7 act: 1; GPR151 ag: 1

What do the screens show for `CCCNc1ccnc(NC2CCN(Cc3ccccc3)CC2)n1`?
MITF primary: 3; TEAD-YAP block: -9; FBW7 act: 0; GPR151 ag: -1

What do the screens show for `CCOc1ccc2[nH]cc(C(=O)NCc3cccnc3)c(=O)c2c1`?
MITF primary: 6; TEAD-YAP block: 41*; FBW7 act: 0; GPR151 ag: 0

Results for Oc1ccc(CCNc2nc(Nc3ccc(-n4ccnc4)cc3)nc3c2ncn3-c2ccsc2)cc1 ?
MITF primary: 6; TEAD-YAP block: 62*; FBW7 act: 0; GPR151 ag: 0

Results for CN1CCN(c2ncn(-c3ccc(Nc4nccc(-c5cc(F)cc(N6CCC(O)CC6)c5)n4)cc3)n2)CC1 ?
MITF primary: 2; TEAD-YAP block: 67*; FBW7 act: 0; GPR151 ag: -1

Results for N#CC(C#N)=NNc1ccc(SC(F)F)cc1 ?
MITF primary: 6; TEAD-YAP block: 74*; FBW7 act: 0; GPR151 ag: 1

Results for CC1=NN(c2ccc(Br)cc2)C(=O)/C1=C\c1ccc(-c2c(Br)cc([N+](=O)[O-])cc2Br)o1 ?
MITF primary: 14; TEAD-YAP block: -2; FBW7 act: 0; GPR151 ag: -1

How did CCN(CC)C(=O)C1CCCN(c2nc(Nc3ccccc3)c3[nH]cnc3n2)C1 (centres undefined) do in these assays?
MITF primary: 0; TEAD-YAP block: 48*; FBW7 act: 0; GPR151 ag: 3

How did CC(C)(C)c1cc(/C=c2\sc3nc4ccccc4n3c2=O)cc(C(C)(C)C)c1O do in these assays?
MITF primary: -10; TEAD-YAP block: -11; FBW7 act: 0; GPR151 ag: 0

What do the screens show for `CC1=NN(c2nc3ccccc3s2)C(=O)/C1=C\N(C)C`?
MITF primary: 9; TEAD-YAP block: 68*; FBW7 act: 0; GPR151 ag: -9

What do the screens show for `Nc1ncc(Br)cc1S(=O)(=O)Nc1ccc(F)cc1`?
MITF primary: 12; TEAD-YAP block: 3; FBW7 act: 0; GPR151 ag: 1

How did CN(C)CCN(Cc1cccc(Cl)c1)C(=O)Nc1ccc(-c2cn[nH]c2)cc1 do in these assays?
MITF primary: 2; TEAD-YAP block: -13; FBW7 act: 0; GPR151 ag: 0

How did COc1ccccc1CN1CCNC(=O)C1CC(=O)NCc1cccc2[nH]ccc12 (centres undefined) do in these assays?
MITF primary: -6; TEAD-YAP block: 7; FBW7 act: 0; GPR151 ag: 0

How did CCOC(=O)C1=C(C)NC(=O)NC1c1ccc(-c2ccccc2)cc1 (centres undefined) do in these assays?
MITF primary: -1; TEAD-YAP block: 40*; FBW7 act: 0; GPR151 ag: 5

What do the screens show for `O=C(Cc1ccccc1)Nc1ccc(-c2nc3cccnc3s2)cc1`?
MITF primary: 8; TEAD-YAP block: -17; FBW7 act: 0; GPR151 ag: 0

Results for COc1cc(/C=C2\SC(=S)N(Cc3ccco3)C2=O)ccc1OCC(=O)O ?
MITF primary: 3; TEAD-YAP block: 8; FBW7 act: 0; GPR151 ag: -1

How did CCN(CC)c1ccc(C(=O)NCCO)cc1 do in these assays?
MITF primary: 14; TEAD-YAP block: -9; FBW7 act: 0; GPR151 ag: 0

Results for COc1ccc(OC)c(C2C=C(c3cccc(Br)c3)Nc3ncnn32)c1 (centres undefined) ?
MITF primary: 3; TEAD-YAP block: 12; FBW7 act: 0; GPR151 ag: 2

How did c1ccc(-c2cn3c(ccc4ccccc43)n2)cc1 do in these assays?
MITF primary: 3; TEAD-YAP block: 85*; FBW7 act: 0; GPR151 ag: -5

What do the screens show for `O=C(CSc1ccc2nnc(-c3ccncc3)n2n1)NCCc1ccccc1`?
MITF primary: 5; TEAD-YAP block: -2; FBW7 act: 2.0*; GPR151 ag: 0

Results for CC(=O)c1ccc(NC(=O)c2cccc(S(=O)(=O)N(C)C)c2)cc1 ?
MITF primary: 12; TEAD-YAP block: -60; FBW7 act: 0; GPR151 ag: 0

Results for CN(C)CCNC(=O)NC(c1ccccc1)c1ccccc1 ?
MITF primary: -3; TEAD-YAP block: 0; FBW7 act: 0; GPR151 ag: 0

Results for CCOC(=O)c1ccc(Oc2nc(NC)nc(OC)n2)cc1 ?
MITF primary: 14; TEAD-YAP block: 0; FBW7 act: 1.9*; GPR151 ag: -1

How did COC(=O)/C=C\c1nn(-c2ccccc2)nc1C#N do in these assays?
MITF primary: 5; TEAD-YAP block: 60*; FBW7 act: 0; GPR151 ag: 0

What do the screens show for `CC(=O)NC(c1ccc2c(c1)OCO2)c1cc(Cl)c2cccnc2c1O` (centres undefined)?
MITF primary: 34; TEAD-YAP block: 71*; FBW7 act: -1; GPR151 ag: -1

Results for CCOc1ccc(NS(=O)(=O)c2ccc(OC)c(OC)c2)cc1 ?
MITF primary: 3; TEAD-YAP block: 0; FBW7 act: 0; GPR151 ag: -1

What do the screens show for `Fc1ccc(Cn2nnnc2C(c2ccc3ncccc3c2)N2CCCC2)cc1` (centres undefined)?
MITF primary: -6; TEAD-YAP block: -7; FBW7 act: 0; GPR151 ag: 1

What do the screens show for `CCOc1cc(/C=N/Nc2nc3c(c(=O)n(C)c(=O)n3C)n2Cc2ccccc2)ccc1O`?
MITF primary: 0; TEAD-YAP block: 44*; FBW7 act: 0; GPR151 ag: -1

What do the screens show for `CSc1cccc(C(=O)N2CC(=O)Nc3ccccc32)c1`?
MITF primary: -5; TEAD-YAP block: 43*; FBW7 act: 0; GPR151 ag: 0

Results for CC1C/C(=C/c2ccccn2)C(=O)/C(=C/c2ccccn2)C1 (centres undefined) ?
MITF primary: 1; TEAD-YAP block: 80*; FBW7 act: 0; GPR151 ag: 1

What do the screens show for `CCc1ccc2nc(N3CCC(C(=O)NC(C)C)CC3)sc2c1`?
MITF primary: -10; TEAD-YAP block: 40*; FBW7 act: 0; GPR151 ag: 1

How did Cc1cc(C)c2sc(NC(=O)c3ccccc3C)nc2n1 do in these assays?
MITF primary: -17; TEAD-YAP block: 61*; FBW7 act: 0; GPR151 ag: -1

Screening results (PubChem BioAssay)
